Results reported in PubChem BioAssay AID1159580 (chemical genetic matrix, 2015).
About 2,000 (36%) of roughly 5,500 compounds were called active. About 18% were inconclusive and are not listed. Rule as the data show it: active = normalized growth mostly below about 0.91 (no sharp cut-off); inconclusive = no clear call, values can overlap the other calls; inactive = mostly above about 0.92. This is one part of the list.

Assay: chemical genetic growth profiling, strain panel (AID 1159580);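 also: tested at 20 µM; growth read once vehicle control cultures reached saturation at 30 °C; 1 = growth at the plate median or of vehicle wells; lower values mean less growth of the strain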
Details: S. cerevisiae deletion strains, growth OD

Measured: normalized growth

O=S(=O)(c1cccc2c(Cl)cccc12)N1CCCNCC1
inactive: locus YAL040C, strain CLN3, active compounds read low 0.99 | locus YDR363W, strain ESC2, active compounds read low 1 | locus YER002W, strain NOP16, active compounds read low 0.988 | locus YGR078C, strain PAC10, active compounds read low 0.986 | locus YMR263W, strain SAP30, active compounds read low 1 | locus YNL128W, strain TEP1, active compounds read low 1.01 | locus YNL175C, strain NOP13, active compounds read low 1.03 | locus YNL197C, strain WHI3, active compounds read low 1.03 | locus YNL224C, strain SQS1, active compounds read low 1.01 | locus YOR083W, strain WHI5 (second series), active compounds read low 1.02 | locus YPL241C, strain CIN2, active compounds read low 1
